{"source": "PubChem BioAssay (NCATS)", "note": "Inconclusive results are not listed. More than one record can exist for a structure, and the calls need not agree. Active and inactive are the calls of the source. Unless noted, calls come from the whole dose curve; as a rule, active = well fitted inhibition curve with a large enough effect; inconclusive = small, poorly fitted or top-dose-only effect; inactive = no such curve, though single readings can be large or run the other way."}
{"tested_on": "not listed separately", "assay": "NS1 protein of Zika virus - qHTS assay to identify small molecule inhibitors in human HEK 293 cells (AID 1347053); note: nearly all actives have a fitted effect of over 55% in size; note: potency is the fitted concentration of half-maximal effect;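 for activity change, negative = inhibition: plate controls were infected untreated cells for no effect and uninfected cells for full effect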", "settings": "HEK293 ZIKV MR766 infection, NS1 TR-FRET, 24 h; series mostly up to 46.1 µM; activity change, negative = inhibition: at the top concentration", "in_short": "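Readout was TR-FRET using paired anti-NS1 antibodies after 24 h infection of HEK 293 cells with ZIKV MR766 (MOI = 0.5). Compound preceded virus by 1 h; reduced signal reflects lower NS1 expression.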"}
{"smiles": "COc1cc2c(c(OC)c1OC)-c1ccc(OC)c(=O)cc1[C@@H](NC(C)=O)CC2", "Potency": "inactive"}
{"smiles": "CN(C)C(=O)C(CCN1CCC(O)(c2ccc(Cl)cc2)CC1)(c1ccccc1)c1ccccc1", "Potency": "inactive"}
{"smiles": "COc1nc(C)nc(Cl)c1NC1=NCCN1", "Potency": "inactive"}
{"smiles": "Cc1ccc(C(=O)Nc2ccc(S(=O)(=O)O)c3cc(S(=O)(=O)O)cc(S(=O)(=O)O)c23)cc1NC(=O)c1cccc(NC(=O)Nc2cccc(C(=O)Nc3cc(C(=O)Nc4ccc(S(=O)(=O)O)c5cc(S(=O)(=O)O)cc(S(=O)(=O)O)c45)ccc3C)c2)c1", "Potency": "inactive"}
{"smiles": "OCCN1CCN(CCCN2c3ccccc3Sc3ccc(C(F)(F)F)cc32)CC1", "Potency": "16.6 µM (active) and inactive"}
{"smiles": "C[C@](N)(Cc1ccc(O)c(O)c1)C(=O)O", "Potency": "inactive"}
{"smiles": "Cc1cn([C@H]2C[C@H](N=[N+]=[N-])[C@@H](CO)O2)c(=O)[nH]c1=O", "Potency": "inactive"}
{"smiles": "NC(=O)OCC(COC(N)=O)c1ccccc1", "Potency": "inactive"}
{"smiles": "NC(CO)C(=O)NNCc1ccc(O)c(O)c1O", "note": "(configuration not stated)", "Potency": "inactive"}
{"smiles": "O=C(c1ccc(F)cc1)C1CCN(CCn2c(=O)[nH]c3ccccc3c2=O)CC1", "Potency": "inactive"}
{"smiles": "Cc1cc(C(C)(C)C)c(O)c(C)c1CC1=NCCN1", "Potency": "inactive"}
{"smiles": "COc1cc2nc(N(C)CCCNC(=O)C3CCCO3)nc(N)c2cc1OC", "note": "(configuration not stated)", "Potency": "inactive"}
{"smiles": "CCCCc1oc2ccccc2c1C(=O)c1cc(I)c(OCCN(CC)CC)c(I)c1", "Potency": "29.6 µM (active) and inactive"}
{"smiles": "COc1cc2nc(N3CCN(C(=O)c4ccco4)CC3)nc(N)c2cc1OC", "Potency": "9.35 µM (active)"}
{"molecular_target": "T1, Tyrosine-protein phosphatase non-receptor type substrate 1 (Homo sapiens) + Leukocyte surface antigen CD47 (Homo sapiens) (UniProt P78324+Q08722)", "T1 sequence (P78324 whole entry, looked up)": "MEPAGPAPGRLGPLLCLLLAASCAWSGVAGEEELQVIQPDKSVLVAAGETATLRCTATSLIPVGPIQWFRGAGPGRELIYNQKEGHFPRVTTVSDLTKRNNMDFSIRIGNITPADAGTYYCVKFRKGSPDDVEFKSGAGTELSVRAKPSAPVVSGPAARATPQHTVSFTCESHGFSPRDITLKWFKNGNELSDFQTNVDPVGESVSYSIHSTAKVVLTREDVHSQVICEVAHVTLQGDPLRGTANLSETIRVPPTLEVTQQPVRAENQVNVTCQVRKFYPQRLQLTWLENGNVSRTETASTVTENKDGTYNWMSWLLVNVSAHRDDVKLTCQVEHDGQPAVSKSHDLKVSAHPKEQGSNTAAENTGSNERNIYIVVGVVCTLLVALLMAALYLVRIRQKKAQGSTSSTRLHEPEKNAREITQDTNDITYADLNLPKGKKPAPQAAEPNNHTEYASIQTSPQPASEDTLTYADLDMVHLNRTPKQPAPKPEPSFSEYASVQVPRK", "T1 sequence (Q08722 whole entry, looked up)": "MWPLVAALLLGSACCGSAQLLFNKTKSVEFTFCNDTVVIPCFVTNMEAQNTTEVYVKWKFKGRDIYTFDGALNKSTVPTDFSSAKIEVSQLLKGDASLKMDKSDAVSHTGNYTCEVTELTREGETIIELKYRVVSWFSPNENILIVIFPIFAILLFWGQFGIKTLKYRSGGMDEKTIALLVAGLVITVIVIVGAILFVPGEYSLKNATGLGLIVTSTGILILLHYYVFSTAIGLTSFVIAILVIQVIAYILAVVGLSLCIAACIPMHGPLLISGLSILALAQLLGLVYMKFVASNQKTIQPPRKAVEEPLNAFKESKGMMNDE", "assay": "CD47-SIRPalpha protein protein interaction - LANCE assay qHTS validation (AID 1347057; active = well fitted curve in the direction sought with a large enough effect in the signal ratio, with a control signal flat, not every such curve was filed as active; the % refers to the signal ratio; note: 0% is about no effect)", "settings": "Recombinant CD47-His / biotin-SIRPalpha, TR-FRET ratio; series mostly up to 38.3 µM; activity change, negative = inhibition: at the top concentration", "in_short": "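Inhibition of soluble CD47/SIRPalpha ectodomain association by titrated compounds, measured as 665/615 nm time-resolved FRET ratio after sequential 30 min room-temperature incubations.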"}
{"smiles": "NCCS(=O)(=O)O", "activity change, negative = inhibition": "1.58% (inactive)"}
{"smiles": "CNCCCC12CCC(c3ccccc31)c1ccccc12", "activity change, negative = inhibition": "-0.193% (inactive)"}
{"smiles": "COc1cc2nc(N3CCN(C(=O)C4COc5ccccc5O4)CC3)nc(N)c2cc1OC", "note": "(configuration not stated)", "activity change, negative = inhibition": "-1.06% (inactive)"}
{"smiles": "CC(C)NCC(O)c1ccc(O)c(O)c1", "note": "(configuration not stated)", "activity change, negative = inhibition": "0.612% (inactive)"}
{"smiles": "CN(C)CCC=C1c2ccccc2C=Cc2ccccc21", "activity change, negative = inhibition": "0.791% (inactive)"}
{"smiles": "Cn1c(=O)c2[nH]cnc2n(C)c1=O", "activity change, negative = inhibition": "2.23% (inactive)"}
{"smiles": "COC(=O)Nc1nc2ccc(C(=O)c3cccs3)cc2[nH]1", "activity change, negative = inhibition": "-0.0935% (inactive)"}
{"smiles": "Cc1cc(C(C)(C)C)cc(C)c1CC1=NCCN1", "activity change, negative = inhibition": "0.967% (inactive)"}
{"smiles": "COc1ccccc1OCC(O)CN1CCN(CC(=O)Nc2c(C)cccc2C)CC1", "note": "(configuration not stated)", "activity change, negative = inhibition": "1.6% (inactive)"}
{"smiles": "NC12CC3CC(CC(C3)C1)C2", "activity change, negative = inhibition": "-0.44% (inactive)"}
{"smiles": "CN1CCN(CCCN2c3ccccc3Sc3ccc(Cl)cc32)CC1", "activity change, negative = inhibition": "1.41% (inactive)"}
{"smiles": "CCC1(C)CC(=O)NC1=O", "note": "(configuration not stated)", "activity change, negative = inhibition": "-0.213% (inactive)"}
{"smiles": "Clc1ccccc1C(c1ccccc1)(c1ccccc1)n1ccnc1", "activity change, negative = inhibition": "-0.836% (inactive)"}
{"smiles": "NC(=O)NO", "activity change, negative = inhibition": "1.59% (inactive)"}
{"smiles": "NCCCCCC(=O)O", "activity change, negative = inhibition": "1.32% (inactive)"}
{"smiles": "CCc1cccc2c3c([nH]c12)C(CC)(CC(=O)O)OCC3", "note": "(configuration not stated)", "activity change, negative = inhibition": "-0.352% (inactive)"}
{"smiles": "CN1C(C(=O)Nc2ccccn2)=C(O)c2ccccc2S1(=O)=O", "activity change, negative = inhibition": "3.53% (inactive)"}
{"smiles": "COc1cc2c(c(OC)c1OC)-c1ccc(OC)c(=O)cc1[C@@H](NC(C)=O)CC2", "activity change, negative = inhibition": "0.352% (inactive)"}
{"smiles": "CN(C)C(=O)C(CCN1CCC(O)(c2ccc(Cl)cc2)CC1)(c1ccccc1)c1ccccc1", "activity change, negative = inhibition": "3.34% (inactive)"}
{"smiles": "COc1nc(C)nc(Cl)c1NC1=NCCN1", "activity change, negative = inhibition": "2.33% (inactive)"}
{"smiles": "Cc1ccc(C(=O)Nc2ccc(S(=O)(=O)O)c3cc(S(=O)(=O)O)cc(S(=O)(=O)O)c23)cc1NC(=O)c1cccc(NC(=O)Nc2cccc(C(=O)Nc3cc(C(=O)Nc4ccc(S(=O)(=O)O)c5cc(S(=O)(=O)O)cc(S(=O)(=O)O)c45)ccc3C)c2)c1", "activity change, negative = inhibition": "-2.53% (inactive)"}
{"smiles": "OCCN1CCN(CCCN2c3ccccc3Sc3ccc(C(F)(F)F)cc32)CC1", "activity change, negative = inhibition": "-0.22% (inactive)"}
{"smiles": "C[C@](N)(Cc1ccc(O)c(O)c1)C(=O)O", "activity change, negative = inhibition": "0.923% (inactive)"}
{"smiles": "NC(=O)OCC(COC(N)=O)c1ccccc1", "activity change, negative = inhibition": "2.39% (inactive)"}
{"smiles": "O=C(c1ccc(F)cc1)C1CCN(CCn2c(=O)[nH]c3ccccc3c2=O)CC1", "activity change, negative = inhibition": "-0.407% (inactive)"}
{"smiles": "Cc1cc(C(C)(C)C)c(O)c(C)c1CC1=NCCN1", "activity change, negative = inhibition": "2.54% (inactive)"}
{"smiles": "COc1cc2nc(N(C)CCCNC(=O)C3CCCO3)nc(N)c2cc1OC", "note": "(configuration not stated)", "activity change, negative = inhibition": "1.14% (inactive)"}
{"smiles": "CCCCc1oc2ccccc2c1C(=O)c1cc(I)c(OCCN(CC)CC)c(I)c1", "activity change, negative = inhibition": "-2.7% (inactive)"}
{"smiles": "COc1cc2nc(N3CCN(C(=O)c4ccco4)CC3)nc(N)c2cc1OC", "activity change, negative = inhibition": "-0.659% (inactive)"}
{"molecular_target": "T1, Tyrosine-protein phosphatase non-receptor type substrate 1 (Homo sapiens) + Leukocyte surface antigen CD47 (Homo sapiens)", "assay": "CD47-SIRPalpha protein protein interaction - HTRF assay qHTS validation (AID 1347058; active = well fitted curve in the direction sought with a large enough effect in the signal ratio, not every such curve was filed as active; the % refers to the signal ratio; note: 0% is about no effect)", "settings": "TR-FRET HTRF CD47-His / biotin-SIRPalpha binding, ratio 665/615; series mostly up to 38.3 µM; activity change, negative = inhibition: at the top concentration", "in_short": "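Soluble extracellular domains (6His-CD47, Avi-tag-biotinylated SIRPalpha) in PBS pH 7.4 with 0.05% IGEPAL CA-630. Compounds were preincubated 30 min at RT with CD47 and anti-His-Eu, then SIRPalpha and SAV-XL665 were added. TR-FRET 665/615 ratio.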"}
{"smiles": "NCCS(=O)(=O)O", "activity change, negative = inhibition": "6.83% (inactive)"}
{"smiles": "CNCCCC12CCC(c3ccccc31)c1ccccc12", "activity change, negative = inhibition": "-0.318% (inactive)"}
{"smiles": "COc1cc2nc(N3CCN(C(=O)C4COc5ccccc5O4)CC3)nc(N)c2cc1OC", "note": "(configuration not stated)", "activity change, negative = inhibition": "-0.998% (inactive)"}
{"smiles": "CC(C)NCC(O)c1ccc(O)c(O)c1", "note": "(configuration not stated)", "activity change, negative = inhibition": "6.7% (inactive)"}
{"smiles": "CN(C)CCC=C1c2ccccc2C=Cc2ccccc21", "activity change, negative = inhibition": "9.96% (inactive)"}
{"smiles": "Cc1cc(C(C)(C)C)cc(C)c1CC1=NCCN1", "activity change, negative = inhibition": "-0.664% (inactive)"}
{"smiles": "COc1ccccc1OCC(O)CN1CCN(CC(=O)Nc2c(C)cccc2C)CC1", "note": "(configuration not stated)", "activity change, negative = inhibition": "-1.06% (inactive)"}
{"smiles": "NC12CC3CC(CC(C3)C1)C2", "activity change, negative = inhibition": "1.82% (inactive)"}
{"smiles": "CN1CCN(CCCN2c3ccccc3Sc3ccc(Cl)cc32)CC1", "activity change, negative = inhibition": "-0.838% (inactive)"}
{"smiles": "CCC1(C)CC(=O)NC1=O", "note": "(configuration not stated)", "activity change, negative = inhibition": "-8.58% (inactive)"}
{"smiles": "Clc1ccccc1C(c1ccccc1)(c1ccccc1)n1ccnc1", "activity change, negative = inhibition": "-12.1% (inactive)"}
{"smiles": "NC(=O)NO", "activity change, negative = inhibition": "0.912% (inactive)"}
{"smiles": "NCCCCCC(=O)O", "activity change, negative = inhibition": "-0.623% (inactive)"}
{"smiles": "CCc1cccc2c3c([nH]c12)C(CC)(CC(=O)O)OCC3", "note": "(configuration not stated)", "activity change, negative = inhibition": "2.11% (inactive)"}
{"smiles": "CN(C)C(=O)C(CCN1CCC(O)(c2ccc(Cl)cc2)CC1)(c1ccccc1)c1ccccc1", "activity change, negative = inhibition": "1.59% (inactive)"}
{"smiles": "COc1nc(C)nc(Cl)c1NC1=NCCN1", "activity change, negative = inhibition": "2.03% (inactive)"}
{"smiles": "OCCN1CCN(CCCN2c3ccccc3Sc3ccc(C(F)(F)F)cc32)CC1", "activity change, negative = inhibition": "-3.19% (inactive)"}
{"smiles": "C[C@](N)(Cc1ccc(O)c(O)c1)C(=O)O", "activity change, negative = inhibition": "1.07% (inactive)"}
{"smiles": "NC(=O)OCC(COC(N)=O)c1ccccc1", "activity change, negative = inhibition": "0.553% (inactive)"}
{"smiles": "O=C(c1ccc(F)cc1)C1CCN(CCn2c(=O)[nH]c3ccccc3c2=O)CC1", "activity change, negative = inhibition": "0.346% (inactive)"}
{"smiles": "Cc1cc(C(C)(C)C)c(O)c(C)c1CC1=NCCN1", "activity change, negative = inhibition": "-1.44% (inactive)"}
{"smiles": "COc1cc2nc(N(C)CCCNC(=O)C3CCCO3)nc(N)c2cc1OC", "note": "(configuration not stated)", "activity change, negative = inhibition": "3.08% (inactive)"}
{"smiles": "CCCCc1oc2ccccc2c1C(=O)c1cc(I)c(OCCN(CC)CC)c(I)c1", "activity change, negative = inhibition": "0.0779% (inactive)"}
{"smiles": "COc1cc2nc(N3CCN(C(=O)c4ccco4)CC3)nc(N)c2cc1OC", "activity change, negative = inhibition": "1.49% (inactive)"}
